The list is not random: actives were taken first. Their share in the collection is about 2.7%.
KLK7 zymogen act: activators of human kallikrein-7 zymogen. purified proKLK7, EDANS-DABCYL substrate fluorescence; 100% is mature enzyme control, 0% vehicle. activation, % at 7 µM. 370,000 compounds, 0.9% hits. AID 652039;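 active = activation above the mean of all tested compounds plus 3 SD, computed per campaign excluding outliers beyond control limits, cut at about 13% in these data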
Neddyl block: blocks human cullin neddylation; P61081+Q13564; TR-FRET cullin neddylation, biochemical; calls only at 25 µM; 360,000 compounds, 0.58% hits; AID 651699; in the data active = inhibition above about 36%
Target sequence (P61081 whole entry, looked up): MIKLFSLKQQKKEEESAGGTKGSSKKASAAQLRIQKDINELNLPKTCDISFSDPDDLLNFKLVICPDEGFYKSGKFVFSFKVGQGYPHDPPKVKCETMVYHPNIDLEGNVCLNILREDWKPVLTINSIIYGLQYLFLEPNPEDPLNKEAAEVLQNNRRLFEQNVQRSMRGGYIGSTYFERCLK
Target sequence (Q13564 whole entry, looked up): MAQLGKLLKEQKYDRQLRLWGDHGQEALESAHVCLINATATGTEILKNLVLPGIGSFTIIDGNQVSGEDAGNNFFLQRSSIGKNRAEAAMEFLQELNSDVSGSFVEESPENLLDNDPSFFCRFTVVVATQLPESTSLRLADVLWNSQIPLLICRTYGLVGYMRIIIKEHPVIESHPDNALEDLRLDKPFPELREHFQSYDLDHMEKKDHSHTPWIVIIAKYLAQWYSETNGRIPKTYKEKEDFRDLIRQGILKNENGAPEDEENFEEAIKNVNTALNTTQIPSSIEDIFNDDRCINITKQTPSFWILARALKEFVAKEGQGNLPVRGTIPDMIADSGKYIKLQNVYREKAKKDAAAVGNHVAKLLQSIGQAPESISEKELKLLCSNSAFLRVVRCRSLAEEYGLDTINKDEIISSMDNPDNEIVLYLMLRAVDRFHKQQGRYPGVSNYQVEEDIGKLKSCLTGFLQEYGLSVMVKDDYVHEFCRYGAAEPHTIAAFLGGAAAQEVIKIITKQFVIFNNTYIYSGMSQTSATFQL
FAS TE block: blocks the thioesterase domain of human fatty acid synthase. recombinant FAS-TE, OMFH fluorogenic substrate, fluorescence endpoint. P49327. inhibition, % at 15 µM. 360,000 compounds, 0.67% hits;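 active = compounds whose normalised, plate-corrected inhibition of enzyme fluorescence in the single-dose primary screen is 50% or more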;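 note: 0% = DMSO with enzyme and 100% = substrate without enzyme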
PfG6PD inh: PfG6PD (Plasmodium falciparum) enzyme inhibition; PfGluPho enzyme, NADPH resazurin-diaphorase fluorescence; 350,000 compounds, 0.78% hits; inhibition, % at 20 µM; AID 504690;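 active = inhibition reaching at least a set limit at 20 µM in the primary screen, cut at about 59% in these data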;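 note: 0% = DMSO wells with substrate and 100% = DMSO wells lacking glucose-6-phosphate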
FAS-TE inh conf: FAS thioesterase (human) inhibition, confirmation; shares compounds with FAS TE block; recombinant FAS-TE, OMFH fluorogenic substrate, fluorescence; 2,300 compounds, 45% hits; AID 624325; inhibition, % at 15 µM;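 active = compounds inhibiting the enzyme by at least 50% at 15 µM in any one of the replicates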;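 note: 0% = enzyme with DMSO only and 100% = wells lacking enzyme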
The depositor's hits bear a star; i = inactive; · = no result given.

SMILES	KLK7 zymogen act	Neddyl block	FAS TE block	PfG6PD inh	FAS-TE inh conf
O=C(COc1ccc2c3c(c(=O)oc2c1)CCC3)N1CCCCC1	0	i	3	5	·
O=C(COc1ccc(Cl)cc1)Nc1ccc(C(=O)O)cc1NC(=O)COc1ccc(Cl)cc1	0	i	51*	-14	66*
O=C1c2cc(Cl)ccc2OC2(CCNCC2)C12CC(c1ccc(Cl)cc1)=NO2 (stereo not given)	·	i	-28	-10	·
CC1(C(=O)Nc2ccc(Cl)c(Cl)c2)CCN1C(=O)CC1CCCC1 (stereo not given)	0	i	62*	·	54*
O=C(CSc1nnc2ccc(-c3ccc(Br)cc3)nn12)NCC1CCCO1 (stereo not given)	3	i	-4	8	·
O=C(CSc1ccc([N+](=O)[O-])cn1)Nc1ccc2c(c1)OCCO2	0	i	85*	9	88*
CS(=O)(=O)N(CC(=O)N/N=C/c1cc([N+](=O)[O-])ccc1Cl)c1ccccc1	0	i	20	54	·
O=C(CN1C(=O)CSc2cc(S(=O)(=O)N3CCCCCC3)ccc21)NCCc1ccccc1	0	i	50*	-2	9
COC(=O)[C@@]1(Cc2ccc(F)cc2)[C@H]2c3cc(C(=O)N4CCCC4)n(CCc4c[nH]c5ccccc45)c3C[C@H]2CN1C(=O)c1ccccc1	0	i	62*	·	16
Nc1cccc2nsnc12	2	i	6	44	·
Cc1c(NC(=O)C2CCCN(S(=O)(=O)c3ccc(Cl)s3)C2)c(=O)n(-c2ccccc2)n1C (stereo not given)	0	·	·	·	·
O=C(NNc1nc2c(F)cccc2s1)C1=COCCO1	0	i	-4	8	·
OC(c1ccc(F)c(F)c1)c1nc(-c2ccoc2)cs1 (stereo not given)	-1	i	0	·	·
Cc1ccc(NC(=O)CN2C(=O)CCSc3ccccc32)cc1C	0	·	·	·	·
CCCCOc1cccc(-c2cc(C(=O)NNC(=S)NCC)c3ccccc3n2)c1	0	i	74*	-1	·
COc1cc(C2NCC(c3ccc(Cl)cc3Cl)c3c2[nH]c2ccccc32)cc(OC)c1OC (stereo not given)	1	i	66*	13	27
COc1ccc(-c2csc3ncnc(N4CCN(S(=O)(=O)c5cccc(C(F)(F)F)c5)CC4)c23)cc1	-1	i	50*	20	8
CC(C)C[C@@]12C(=O)N(c3ccc(Br)cc3)C(=O)N1[C@H](c1ccc(Br)cc1)[C@@H]1C(=O)N(C(C)(C)C)C(=O)[C@@H]12	0	i	75*	-7	39*
CCOC(=O)[C@@]12CCC3=C1N(CCC3)C(=O)[C@H](CC(=O)NCCCOC)C2	0	·	·	·	·
O=C(O)COc1ccccc1C=NNc1ccc([N+](=O)[O-])cc1S(=O)(=O)Nc1ccc(Cl)cc1	1	i	50*	-3	62*
CCCCCC(=O)NC1CCCCN(Cc2ccc(C)cc2)C1=O (stereo not given)	0	·	·	·	·
O=C(Nc1cccc(S(=O)(=O)N2CCCCC2)c1)c1ccc2c(=O)n3c(nc2c1)CCCCC3	-1	i	60*	56	22
Cc1cccc(NC(=O)Cn2nnc(-c3ccccc3F)n2)c1C	0	·	·	·	·
CC1N(C)c2cc(NC(=O)c3cccs3)c(P(=O)(Nc3ccc([N+](=O)[O-])cc3)N3CCOCC3)cc2C1(C)C (stereo not given)	0	i	52*	14	34
CCN1C(=O)[C@@H]2[C@@H](c3ccc(-c4ccc(OC)cc4)c(OC)c3)N3CCCC[C@@]3(C(=O)OC)[C@@H]2C1=O	1	i	51*	14	-4
SMILES	KLK7 zymogen act	Neddyl block	FAS TE block	PfG6PD inh	FAS-TE inh conf
Cc1ccc2nc3n(c(=O)c2c1)-c1cc2ccccc2cc1C(=O)NC3Cc1ccccc1 (stereo not given)	-4	i	91*	-6	2
N#Cc1ccccc1Sc1ccccc1N	·	i	9	2	·
CC(=O)c1sc2nc(C)cc(C)c2c1N	4	·	-10	25	·
CCCCCCCCN1C(=O)[C@@H](CC(=O)N2CCCC2)C[C@@]2(C(=O)OC)C1=C[C@H](COCc1ccccc1)O[C@@H]2C	1	·	·	·	·
O=C(NCc1cccs1)C1Cc2c(-c3ccc(Cl)cc3)ccnc2O1 (stereo not given)	0	i	8	·	·
Cc1cccn2c(=O)c(/C=C(\C#N)C(=O)NCc3ccco3)c(N3CCCCCC3)nc12	1	i	53*	11	48
O=C(NNC(=S)NC(=O)c1ccccc1Cl)c1cccc([N+](=O)[O-])c1	-1	i	5	-6	·
Cc1cc(NC2CCCC2)n2nc(C)c(-c3ccccc3)c2n1	1	·	19	29	·
CCOC(=O)c1ccc(Nc2nc(N3CCOCC3)nc(N3CCOCC3)n2)cc1	0	i	51*	14	14
CNC(=S)N(Cc1cccs1)Cc1cc2ccc(OC)cc2[nH]c1=O	1	i	3	17	·
O=[N+]([O-])c1cccc(-c2ccc(SCc3cccnc3)nn2)c1	0	i	53*	10	58*
CCCC1NC(=O)c2cc3ccccc3cc2-n2c1nc1cc(Cl)ccc1c2=O (stereo not given)	0	i	73*	4	35
CC(C)CCNC(=O)c1cc(-c2cccs2)nc2ccccc12	-11	·	8	-4	·
O=C(N/N=C/c1cc([N+](=O)[O-])cc([N+](=O)[O-])c1O)/C(=C\c1cccs1)NC(=O)c1ccccc1	0	i	75*	-28	74*
O=C(NC(=S)Nc1cccc(C(F)(F)F)c1)c1ccc2nonc2c1	0	i	51*	6	20
O=C(N/C(=C/C=C\c1ccccc1)C(=O)N1CCOCC1)c1ccc(Br)cc1	1	i	65*	1	61*
Cc1ccc(S(=O)(=O)N2CCN(c3ncnc4scc(-c5ccccc5)c34)CC2)cc1	-1	i	52*	4	15
C[C@@H]1CCN(C2CC2)S(=O)(=O)c2ccc(N3CC[C@H](O)C3)cc2O1	-1	·	·	·	·
Nc1nc2n(n1)C(c1ccccc1)CC(c1ccc(F)cc1)N2 (stereo not given)	0	i	-1	2	·
C[C@@H]1[C@H](O)[C@@H](C)/C=C/C=C/C=C/C=C/C=C/C=C/C=C/[C@H](OC2O[C@H](C)[C@@H](O)[C@H](N)[C@@H]2O)C[C@@H]2O[C@](O)(C[C@@H](O)C[C@@H](O)[C@H](O)CC[C@@H](O)C[C@@H](O)CC(=O)O[C@H]1C)C[C@H](O)[C@H]2C(=O)O (stereo not given in full)	9	·	·	·	·
CCC12CN(C(=O)c3ccc([N+](=O)[O-])cc3)CC(CC)(CN(C(=O)c3ccc([N+](=O)[O-])cc3)C1)C2=O	0	i	58*	-4	38
COc1ccc2oc(C(=O)OCC(=O)Nc3ccc(NC(C)=O)cc3)c(C)c2c1	6	i	0	3	·
O=C(CC1C[C@H](C(=O)N2CCCCC2)[C@@]2(CCc3ccccc3)c3[nH]c4ccccc4c3CCN2C1=O)NCc1cccc(C(F)(F)F)c1 (stereo not given in full)	0	i	54*	18	29

Source: PubChem (several laboratories)
